The list is not random: actives were taken first. Their share in the collection is about 1.3%.
E coli Lon inh: E. coli protease La inhibition. AID 602123. actives 0.42% (n = 360,000). P0A9M0. purified E. coli Lon protease, fluorescence polarization. inhibition, % at 7.94 µM; in the data active means inhibition above about 13%, passing the limit was not always enough;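 further: 0% = enzyme with probe and DMSO and 100% = no enzyme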
MEX-5 binding: C. elegans MEX-5 TCR-2 RNA binding activity; Q9XUB2; MEX-5/FITC-TCR2 RNA binding, fluorescence polarization; stronger effect = lower value; activity score (negative = inhibition of binding), % at 10 µM; actives 0.38% (n = 300,000); AID 1832;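 active means inhibition past about -25% in most replicates, and total fluorescence under double the plate's negative control median, limit read from the data; inconclusive means replicates evenly split on the limit, or fluorescence at least double controls; inactive means too little inhibition in most replicates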;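 further: 0% = DMSO and -100% = 5 µM competing unlabeled TCR2 RNA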
Bcl-xL primary: Bcl-xL (human) inhibition | actives 0.7% (n = 320,000) | AID 2129 | GST-Bcl-xL / FITC-Bim BH3 peptide fluorescence polarization | Q07817 | inhibition, % at 10.9 µM;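 active means inhibition above the mean of all tested compounds plus 3 SD, cutoff set per campaign, cut at about 30% in these data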;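 further: 0% = DMSO wells and 100% = unlabeled Bim-BH3 peptide competitor; inhibitors lower millipolarization by displacing the labeled peptide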
GLD-1 RNA inh: GLD-1-TGE RNA interaction inhibition (C. elegans); inhibition, % at 5.96 µM; purified GLD-1 + fluorescein TGE RNA, fluorescence polarization; Q17339; actives 0.44% (n = 320,000);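 active means percent inhibition above a per-plate cutoff, the plate mean of test compounds plus 3 SD, cut at about 30% in these data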;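 further: 0% = DMSO wells with GLD-1 and probe and 100% = wells lacking GLD-1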
Target sequence (Q17339 whole entry, looked up): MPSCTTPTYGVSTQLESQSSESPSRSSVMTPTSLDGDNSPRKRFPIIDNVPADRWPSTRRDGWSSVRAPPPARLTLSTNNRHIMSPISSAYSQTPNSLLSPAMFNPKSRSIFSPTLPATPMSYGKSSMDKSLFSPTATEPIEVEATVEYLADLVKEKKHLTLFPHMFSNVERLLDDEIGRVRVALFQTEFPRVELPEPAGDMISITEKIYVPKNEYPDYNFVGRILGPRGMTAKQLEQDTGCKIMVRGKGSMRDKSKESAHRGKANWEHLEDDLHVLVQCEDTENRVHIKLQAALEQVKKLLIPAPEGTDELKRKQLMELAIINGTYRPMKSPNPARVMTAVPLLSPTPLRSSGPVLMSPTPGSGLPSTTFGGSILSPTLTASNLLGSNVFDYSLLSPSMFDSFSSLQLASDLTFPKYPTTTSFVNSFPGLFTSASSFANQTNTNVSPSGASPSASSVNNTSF
EBV gp42 block: blocks Epstein-Barr virus glycoprotein 42 binding | Q1HVG2 | Fluorescence polarization binding assay, mP read-out | inhibition, % (tested at 21.74 µM) | actives 0.42% (n = 220,000) | AID 1085; in the data active means inhibition above about 50%
Active calls of the source: *; ? = inconclusive; . = no result shown.

SMILES | E coli Lon inh | MEX-5 binding | Bcl-xL primary | GLD-1 RNA inh | EBV gp42 block
Brc1ccc2[nH]cc(C=NN3CCCCCC3)c2c1 | -5.1 | . | . | . | .
C=CCn1cc(C=C2C(=O)NC(=O)NC2=O)c2ccccc21 | -49.6 | -37.3* | 29.8 | -29.6 | .
CC(C)C[C@H]1C(=O)N2CCC[C@H]2[C@]2(O)O[C@](NC(=O)[C@@H]3C=C4c5cccc6[nH]cc(c56)C[C@H]4N(C)C3)(C(C)C)C(=O)N12 | 92.1 | . | 149.4* | 117.9* | .
COc1ccc(N/N=C/c2c(O)n(-c3ccc(C)c(C)c3)c(=O)[nH]c2=O)cc1 | -136.5 | -0.4 | 50.8* | -11.9 | -2.9
CN1C(=O)N(C)C(=O)C(NS(=O)(=O)c2ccc(N)cc2)(c2ccccc2)C1=O | -3.0 | . | . | . | .
COC(=O)C1C=C2c3cccc4[nH]cc(c34)CC2N(C)C1 (stereo unspecified) | . | . | . | . | 113.7*
COc1ccc(C(c2nnnn2C2CCCC2)N2CCC3(CC2)C(=O)NCN3c2ccccc2)cc1 (stereo unspecified) | 8.2 | . | . | . | .
Cc1cccc(N2C(=O)NC(=O)/C(=C/c3ccc([N+](=O)[O-])o3)C2=O)c1 | . | . | 32.8* | -8.5 | -19.6
CCCC1(CC(C)CC)C(=O)NC(=O)NC1=O (stereo unspecified) | 6.7 | . | . | . | .
CC[C@@H](CO)NC(=O)[C@@H]1C=C2c3cccc4[nH]cc(c34)C[C@H]2N(C)C1 | 45.1 | . | . | . | .
COc1ccc(N/N=C/c2c(O)n(-c3cccc(C)c3)c(=O)[nH]c2=O)cc1 | -19.9 | 10.4 | 40.1* | -8.3 | -13.8
CCOC(=O)c1c(NS(=O)(=O)c2ccccc2)n(CCCOC)c2nc3ccccc3nc12 | -6.9 | -26.5* | 6.2 | 8.6 | 15.4
C1CN(P2(N3CC3)=NP(N3CC3)(N3CC3)=NP(N3CC3)(N3CC3)=N2)CCO1 (stereo unspecified) | 13.9 | . | . | . | .
Cn1cc(/C=C2\C(=O)NC(=O)N(c3ccccc3)C2=O)c2ccccc21 | -85.0 | -82.5* | 150.6* | -9.7 | .
CN1/C(=C\C=C2C(=O)NC(=O)NC2=O)C(C)(C)c2ccccc21 | -436.6 | -85.5* | -144.2 | -230.1 | -314.5
Cc1nc2cc(OC(=O)N(C)Cc3cccc(-c4ccncc4)c3)ccc2s1 | -6.6 | . | . | . | .
COCCCNC(=O)c1c(N)n(Cc2ccco2)c2nc3ccccc3nc12 | -12.7 | -4.0 | 48.8* | 47.1* | 8.1
O=C1NC(=O)N(c2ccc(Cl)cc2)C(=O)/C1=C\c1ccc(Sc2nc3ccccc3[nH]2)o1 | -27.2 | 0.9 | 58.5* | -7.7 | -24.4
CO[C@H]1C=CCCC=CC(=O)O[C@H]([C@H](C)C(=O)CCCC2CC(=O)NC(=O)C2)C(C)=C[C@@H](C)[C@@H]1O | -1.3 | . | . | . | .
CC1CCN(C(CC(=O)c2ccccc2)C(=O)c2ccccc2)CC1 (stereo unspecified) | -10.7 | . | . | . | .
O=C1NC(=O)C(=Cc2cn(CCOc3ccc4c(c3)OCO4)c3ccccc23)C(=O)N1 | -17.4 | -55.4* | 28.8 | -3.3 | 16.6
O=C(O)Cn1cc(/C=C2\C(=O)NC(=O)N(c3ccc(Cl)cc3)C2=O)c2ccccc21 | -59.9 | ? | -12.8 | -20.8 | .
CC(C)(C)N1CC(C(=O)c2ccccc2)C1c1ccccc1 (stereo unspecified) | 5.2 | . | . | . | .
c1ccc(-c2ccc(CN3Cc4ccccc4-n4nncc4C3)cc2)cc1 | -1.8 | . | . | . | .
O=C(Cn1cc(C=C2C(=O)NC(=O)NC2=O)c2ccccc21)NCC1CCCO1 (stereo unspecified) | -17.0 | -36.3* | -1.7 | -3.4 | .
SMILES | E coli Lon inh | MEX-5 binding | Bcl-xL primary | GLD-1 RNA inh | EBV gp42 block
COc1ccc(-n2nnnc2C(CCc2ccccc2)N2CCC3(CC2)C(=O)NCN3c2ccccc2)cc1 (stereo unspecified) | -3.2 | . | . | . | .
CCCNC(=O)c1c(N)n(Cc2ccco2)c2nc3ccccc3nc12 | . | -1.7 | 29.2 | 17.1 | 2.2
COc1cc(O)c(C(=O)O)c(-c2cc(O)c(O)cc2C)c1 | -5.1 | -62.1* | 17.4 | 3.4 | -9.6
Cc1ccccc1-n1c(O)c(/C=N/Nc2nc3c(c(=O)n(C)c(=O)n3C)n2C)c(=O)[nH]c1=S | -13.6 | -13.8 | -6.5 | -1.3 | -29.1
Cc1c(CCC(=O)N2C[C@H]3C[C@@H](C2)c2cccc(=O)n2C3)c(=O)oc2c(C)c(O)ccc12 | -7.2 | . | . | . | .
Cc1cccc(-n2c(O)c(/C=N/Nc3nc4c(c(=O)n(C)c(=O)n4C)n3C)c(=O)[nH]c2=S)c1 | -15.1 | -46.9* | 7.3 | -9.2 | -29.7
COC(=O)C1(F)C(=O)NC(=O)NC1O (stereo unspecified) | -5.9 | . | . | . | .
CCOC(=O)C1(c2ccccc2)CCN(CCC(=O)Nc2cccc(Br)c2)CC1 | -7.4 | . | . | . | .
